PP1 inh: blocks human PP1-alpha phosphatase, a PP5 counter-screen. AID 2235. 320,000 compounds, 0.9% hits. purified PP1alpha, OMFP fluorescence. P62136. inhibition, % at 6.7 µM;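 active = inhibition above the mean inhibition of all tested compounds plus 3 SD, computed separately for each screening campaign, cut at about 15% in these data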
Target sequence (P62136 whole entry, looked up): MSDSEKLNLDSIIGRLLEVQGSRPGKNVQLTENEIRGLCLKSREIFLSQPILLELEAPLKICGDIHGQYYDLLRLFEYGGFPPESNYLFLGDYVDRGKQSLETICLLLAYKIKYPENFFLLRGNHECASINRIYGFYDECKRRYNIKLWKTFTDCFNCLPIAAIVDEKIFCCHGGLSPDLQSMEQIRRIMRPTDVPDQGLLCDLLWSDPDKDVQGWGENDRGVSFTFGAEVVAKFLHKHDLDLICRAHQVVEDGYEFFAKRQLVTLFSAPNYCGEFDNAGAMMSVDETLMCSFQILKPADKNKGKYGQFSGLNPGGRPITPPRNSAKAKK
IDE cell inh: inhibits human insulin-degrading enzyme in HEK cells. P14735. FAbetaB cleavage, fluorescence polarization. inhibition, % at 5.59 µM. 320,000 compounds, 0.41% hits. AID 434962;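 active = percent inhibition above the average of all tested compounds plus 3 SD, set per screening campaign, cut at about 16% in these data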;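 also: IDE supplied by intact live HEK cells; FP after avidin binding of uncleaved biotin substrate so inhibition keeps polarization high; 0% = DMSO wells and 100% = 60 µM reference IDE inhibitor Ii1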
IDE cell activ: boosts human insulin-degrading enzyme activity in HEK cells | FAbeta-B cleavage, fluorescence polarization; 0% vehicle, 100% cell-free pure enzyme wells | activation, % at 5.96 µM | 340,000 compounds, 0.073% hits | AID 493087;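 active = activation above the mean of all tested compounds plus 3 SD, set per screening campaign, cut at about 17% in these data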
SKKanGAS inh: SKKanGAS growth inhibition; S. pyogenes SKKanGAS, kanamycin growth, BacTiter-Glo, 6 h; inhibition, % at 7.5 µM; 300,000 compounds, 1.3% hits; AID 1662;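 active = mean replicate score, as percent of positive control median, at least 50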;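 also: strain carries kanamycin resistance gene driven by streptokinase promoter and grows in 40 µg/ml kanamycin; loss of luminescence reflects streptokinase promoter inhibition or plain growth inhibition; 0% = median of DMSO wells and 100% = positive control at its reference dose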
PP5 primary: inhibitors of human protein phosphatase 5 (PP5); inhibition, % at 6.7 µM; 320,000 compounds, 0.18% hits; P53041; purified PP5c, OMFP substrate fluorescence; AID 1987;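 active = inhibition above the campaign's mean inhibition across all tested compounds plus 3 SD, cut at about 9.5% in these data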;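 also: 0% = DMSO only and 100% = 100 µM cantharidin control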
Granule exo inh: lytic granule exocytosis inhibition. inhibition, % at 10 µM. TALL-104 LAMP-1 surface exposure, flow cytometry; cells stimulated with thapsigargin and PMA. 360,000 compounds, 0.66% hits. AID 651702;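 active = inhibition above about 55%, limit read from the data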
PP5 conf: PP5 (human) inhibition, confirmation. shares compounds with PP5 primary. Purified PP5, fluorogenic phosphatase substrate, fluorescence. inhibition, % at 6.7 µM. 460 compounds, 22% hits. AID 2331; in the data active = inhibition above about 9.5%
PP1 counter 3x: PP1 phosphatase inhibition, counter-screen for PP5 inhibitors. shares compounds with PP5 primary. inhibition, % at 6.7 µM. AID 2355. PP1 enzyme, fluorescent phosphatase substrate. 460 compounds, 4% hits; in the data active = inhibition above about 16%
PP1 confirm: human PP1 phosphatase inhibition, confirmation | shares compounds with PP1 inh | 1,900 compounds, 52% hits | purified PP1alpha, OMFP substrate fluorescence | inhibition, % at 6.7 µM | AID 2358;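 active = mean PP1 inhibition above a set limit taken from the earlier primary screen, cut at about 15% in these data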
PP5 counter: PP5 phosphatase inhibition, counter-screen for PP1 inhibitors; shares compounds with PP1 inh; purified PP5c, OMFP fluorescence; inhibition, % at 6.7 µM; 1,900 compounds, 4% hits; AID 2360;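 active = mean PP5 inhibition over triplicate wells above about 9.5% taken from the earlier PP1 screen, limit read from the data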
Exocytosis CP01: blocks lytic granule exocytosis. inhibition, % at 10 µM. TALL-104 cells, LAMP-1 externalization, flow cytometry; stimulated with PMA plus thapsigargin. 1,500 compounds, 11% hits. shares compounds with Granule exo inh; in the data active = inhibition above about 60%;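 also: 0% = stimulated vehicle wells and 100% = unstimulated wells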
An asterisk follows results filed as active; nt = no result given. Hits are enriched below; roughly 2.8% of the tested compounds scored in any of these assays.

SMILES	PP1 inh	IDE cell inh	IDE cell activ	SKKanGAS inh	PP5 primary	Granule exo inh	PP1 confirm	PP5 counter	others
c1ccc(CCN2CCCCC2)nc1	nt	nt	-1	nt	nt	4	nt	nt
O=C1NC(=S)N(c2ccc(F)cc2)C(=O)/C1=C\c1ccoc1	nt	nt	-2	nt	nt	-4	nt	nt
N=Cc1c(O)n(-c2ccc(C34CC5CC(CC(C5)C3)C4)cc2)c(=O)[nH]c1=O	20*	0	6	5	5	-2	22*	4
Clc1ccc(CSC(Cn2ccnc2)c2ccc(Cl)cc2Cl)cc1 (stereo not drawn)	26*	3	-3	nt	5	21	20*	3
CC(C)CNC(=O)c1c(N)n(Cc2ccc3c(c2)OCO3)c2nc3ccccc3nc12	7	5	2	23	12*	56*	nt	nt	PP5 conf=21*;PP1 counter 3x=3;Exocytosis CP01=81*
CCCNC(=O)c1c(N)n(Cc2ccc3c(c2)OCO3)c2nc3ccccc3nc12	-2	7	0	nt	5	19	nt	nt
CC(C)OCCCNC(=O)c1c(N)n(Cc2cccs2)c2nc3ccccc3nc12	2	-8	8	37	12*	28	nt	nt	PP5 conf=15*;PP1 counter 3x=9
COCCCNC(=O)c1c(N)n(Cc2ccco2)c2nc3ccccc3nc12	-2	5	nt	8	0	-3	nt	nt
Cc1ccccc1OP(=O)(Oc1ccccc1C)N1CCOCC1	nt	nt	nt	nt	nt	-15	nt	nt
CCCC12CN3CCN(C1)CC(CCC)(C3)C2=O	-5	-3	3	-1	0	-4	nt	nt
CSCCC(c1nnnn1Cc1ccccc1)N1CCC2(CC1)C(=O)NCN2c1ccccc1 (stereo not drawn)	nt	nt	nt	nt	nt	3	nt	nt
Cc1ccc([C@@H]2C[C@H]3[C@@H](CN2S(=O)(=O)c2ccc(Cl)cc2)C(=O)C[C@@H](c2ccccc2F)N3S(=O)(=O)c2ccc(C)cc2)cc1	nt	nt	nt	nt	nt	-4	nt	nt
CN1C(=O)N(C)C(=O)C2(Cc3cc(N)ccc3N3CCN(c4ccccc4F)CC32)C1=O (stereo not drawn)	23*	-2	nt	4	2	nt	32*	1
CC1(O)CCN2C(=O)CCc3cccc1c32 (stereo not drawn)	3	-5	-3	nt	-2	-4	nt	nt
CCOC(=O)c1cc2ccccc2n1C1CCN(Cc2ccccc2)CC1	nt	nt	nt	nt	nt	-7	nt	nt
NC(N)=N/N=C/c1ccc(N(c2ccccc2)c2ccccc2)cc1	38*	-8	4	105*	6	25	25*	-3
CC(O)C1C=CC=CC(=O)OC2CC3OC4C5OC5(C)C(O)CC4(COC(=O)C(O)C(C)CCO1)C2(C)C31CO1 (stereo not drawn)	nt	nt	3	nt	nt	-2	nt	nt
CCCCCn1c(=O)c(C(=O)Nc2cc(C)ccn2)c(O)c2ccccc21	-2	-2	5	3	0	-3	nt	nt
Cc1cc(/C=C2\C(=O)NC(=O)N(c3ccc(Cl)cc3)C2=O)c(C)n1-c1sc2c(c1C#N)CCCC2	11	4	-3	20	2	-5	nt	nt
COc1ccc(-n2nnnc2C(CCSC)N2CCC3(CC2)C(=O)NCN3c2ccccc2)cc1 (stereo not drawn)	nt	nt	nt	nt	nt	0	nt	nt
O=C1C(Br)C2CCC1C2C(=O)O (stereo not drawn)	nt	nt	nt	nt	nt	1	nt	nt
COc1ccc(OC)c(N2C(=O)/C(=C/c3ccco3)C(=O)NC2=S)c1	68*	2	nt	5	0	nt	17*	-4
O=P1(NCCCl)OCCC(OO)N1CCCl (stereo not drawn)	nt	nt	nt	nt	nt	-7	nt	nt
Clc1ccc(C(c2ccc(Cl)cc2)n2cc[n+](CC(OCc3ccc(Cl)cc3Cl)c3ccc(Cl)cc3Cl)c2)cc1 (stereo not drawn)	52*	-5	19*	nt	5	-8	35*	9
Clc1ccc(COC(Cn2ccnc2)c2ccc(Cl)cc2Cl)cc1 (stereo not drawn)	29*	9	-6	74*	2	7	20*	2
SMILES	PP1 inh	IDE cell inh	IDE cell activ	SKKanGAS inh	PP5 primary	Granule exo inh	PP1 confirm	PP5 counter	others
CCOC(=O)c1c(NS(=O)(=O)c2ccccc2)n(CCCOC)c2nc3ccccc3nc12	2	-1	1	26	11*	-6	nt	nt	PP5 conf=9.9*;PP1 counter 3x=0
O=C1NC(=S)N(c2ccc(F)cc2)C(=O)/C1=C/c1ccco1	40*	3	nt	24	0	nt	68*	1
CCCCn1c(=O)c(C(=O)Nc2ncccc2C)c(O)c2ccccc21	28*	3	3	107*	2	0	26*	-1
O=C(O)CC1OCC=C2CN3CCC45C6=CC(=O)C(=O)C([N+](=O)[O-])=C6NC4C1C2CC35 (stereo not drawn)	33*	5	0	3	21*	3	53*	2
CCOC(=O)[C@]12Cc3ccc(C)cc3[C@H]1N(C1CCCCC1)C(=O)c1ccccc12	nt	nt	nt	nt	nt	39	nt	nt
CC(=O)N(C)C1=Nc2ccc(Cl)cc2C(c2ccccc2)=[N+]([O-])C1	nt	nt	-5	nt	nt	4	nt	nt
COCCNC(=O)c1c(N)n(CCC(C)C)c2nc3ccccc3nc12	6	9	-1	17	11*	20	nt	nt	PP5 conf=23*;PP1 counter 3x=3
O=c1[nH]c(O)c(/C=C2/C=CC(c3cc(Cl)ccc3Cl)=N2)c(=O)[nH]1	19*	9	-46	-8	-2	92*	47*	-6
CN1CC[C@@]2(C)c3cc(O)ccc3N(C)C2O1 (stereo partly drawn)	3	1	2	0	14*	-8	nt	nt	PP5 conf=26*;PP1 counter 3x=5
COC(=O)C1=C(c2ccc(OC(F)(F)F)cc2)C[C@@H]2CC[C@H]1N2C(=O)NCCOc1ccccc1Cl	9	3	1	nt	11*	-6	nt	nt	PP5 conf=6;PP1 counter 3x=4
CC1Oc2cc3c(-c4c(O)cc(O)c5c(O)c6c(cc45)OC(C)C(C)C6=O)c(O)cc(O)c3c(O)c2C(=O)C1C (stereo not drawn)	57*	0	15	107*	5	-1	25*	2
CCOC(=O)[C@]12Cc3cc(OC)ccc3[C@H]1N(C)C(=O)c1cc(OC)ccc12	nt	nt	nt	nt	nt	-7	nt	nt
CC12C(C(=O)O)C1(c1ccccc1)C2C(=O)O (stereo not drawn)	nt	nt	0	nt	nt	8	nt	nt
CCCCCCn1c(=O)c(C(=O)Nc2ncccc2C)c(O)c2ccccc21	26*	-1	2	94*	5	4	18*	-2
Oc1ccc(O)c2c1C1(Cl)C(Cl)=C(Cl)C2(Cl)C1(Cl)Cl	nt	nt	-4	nt	nt	1	nt	nt

Compound activity as filed in PubChem BioAssay.
